# Source: PubChem BioAssay (NCATS)
# Where “and” joins values, the source holds several entries; their conditions need not be identical. Equal entries are not always repeated. Values without a mark were called inactive. Results filed as inconclusive are left out. Where a call stands in place of a potency, no number is given. Calls of active or inactive are those of the source. Unless noted, the call rests on the fitted dose curve; in most records, active means well fitted curve in the direction sought with a large enough effect; inconclusive means small, poorly fitted or top-dose-only effect, or another doubt; inactive means no such curve, though single readings can be large; an effect the other way counts as inactive or inconclusive.
# Key:
# [1] = AP1 Signaling Pathway (AID 357; active means well fitted curve in either direction with a large enough effect, not every such curve was filed as active;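 further: ME-180 reporter cells stimulated with EGF at its EC50 level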); conditions: ME-180 AP-1-bla reporter, EGF-induced, beta-lactamase ratio, 5 h; at 7.69 µM (top of the series) unless noted
# How it was run: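 Beta-lactamase reporter under AP-1 response element, ME-180 background. Stimulus: EC50 EGF. Compound exposure 5 h, 37 °C. Detection: CCF4, 2.5 h RT, 460/530 nm. Values: AC50 from titration.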
# [2] = biological target: Cytochrome P450 1A2 (Homo sapiens) (UniProt P05177); assay: p450-cyp1a2 (AID 410; calls by dose curve)
# Cytochrome P450 1A2 (Homo sapiens), sequence (P05177 whole entry, looked up): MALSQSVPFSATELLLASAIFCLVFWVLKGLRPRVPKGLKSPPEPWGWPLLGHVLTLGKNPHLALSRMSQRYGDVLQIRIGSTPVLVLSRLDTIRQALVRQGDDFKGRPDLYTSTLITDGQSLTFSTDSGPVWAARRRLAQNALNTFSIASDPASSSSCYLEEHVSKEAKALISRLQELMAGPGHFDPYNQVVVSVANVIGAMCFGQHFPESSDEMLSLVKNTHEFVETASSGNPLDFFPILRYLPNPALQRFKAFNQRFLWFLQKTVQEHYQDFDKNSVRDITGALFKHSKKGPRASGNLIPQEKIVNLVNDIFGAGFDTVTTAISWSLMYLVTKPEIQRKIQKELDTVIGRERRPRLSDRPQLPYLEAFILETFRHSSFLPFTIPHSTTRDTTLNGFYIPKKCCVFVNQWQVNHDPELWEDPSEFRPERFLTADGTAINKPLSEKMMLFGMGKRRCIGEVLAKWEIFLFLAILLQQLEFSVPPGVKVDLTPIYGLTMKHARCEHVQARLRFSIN
# How it was run: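 20nM CYP1A2, 100uM Luciferin-ME (=Km), 100mM KPO4; cpd 10 min RT; +NADPH regen, 60 min RT; stop/detect 20 min; luminescence. Normalized to furafylline 57 uM = full inhibition.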
# [3] = NFAT Signaling Pathway (AID 444; active means well fitted curve in either direction with a large enough effect, not every such curve was filed as active;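 further: carbachol stimulus at about its EC50 of 1 µM final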); conditions: Jurkat NFAT-bla M1, carbachol, beta-lactamase ratio, 5 h; at 7.69 µM (top of the series) unless noted
# How it was run: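 Jurkat cells with NFAT-driven β-lactamase reporter and co-expressed M1 receptor, stimulated with carbachol (final 1 uM, ~EC50), compound titration, 5 h at 37 °C. CCF4 loaded 1 h at RT; 460/530 nm ratio gave %activity and AC50.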
# [4] = Stat Signaling Pathway (AID 446; active means well fitted curve in either direction with a large enough effect, not every such curve was filed as active;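 further: ME-180 cervical cancer cells given 40 pM IL-6 alongside compound; SIE-controlled beta-lactamase reporter measured as 460/530 nm FRET emission ratio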); conditions: ME-180 SIE beta-lactamase reporter, IL-6 stimulated, 5 h; at 7.69 µM (top of the series) unless noted
# How it was run: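 Compound effects on IL-6-induced STAT reporter activity were measured in ME-180 cells. After overnight culture, cells were co-treated with 40 pM IL-6 for 5 hrs before beta-lactamase substrate loading at room temperature.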
# [5] = biological target: Glucocorticoid receptor (Homo sapiens) (UniProt P04150); assay: GR-GFP Redistribution (AID 450;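 active means compounds whose dose series gives a full or clear partial fitted curve of increased nuclear translocation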; further: potency means the concentration at half of the fitted maximal effect); conditions: U2OS GR-GFP nuclear translocation, laser cytometry, 2 h
# Glucocorticoid receptor (Homo sapiens), sequence (P04150 whole entry, looked up, the tested form may be a part): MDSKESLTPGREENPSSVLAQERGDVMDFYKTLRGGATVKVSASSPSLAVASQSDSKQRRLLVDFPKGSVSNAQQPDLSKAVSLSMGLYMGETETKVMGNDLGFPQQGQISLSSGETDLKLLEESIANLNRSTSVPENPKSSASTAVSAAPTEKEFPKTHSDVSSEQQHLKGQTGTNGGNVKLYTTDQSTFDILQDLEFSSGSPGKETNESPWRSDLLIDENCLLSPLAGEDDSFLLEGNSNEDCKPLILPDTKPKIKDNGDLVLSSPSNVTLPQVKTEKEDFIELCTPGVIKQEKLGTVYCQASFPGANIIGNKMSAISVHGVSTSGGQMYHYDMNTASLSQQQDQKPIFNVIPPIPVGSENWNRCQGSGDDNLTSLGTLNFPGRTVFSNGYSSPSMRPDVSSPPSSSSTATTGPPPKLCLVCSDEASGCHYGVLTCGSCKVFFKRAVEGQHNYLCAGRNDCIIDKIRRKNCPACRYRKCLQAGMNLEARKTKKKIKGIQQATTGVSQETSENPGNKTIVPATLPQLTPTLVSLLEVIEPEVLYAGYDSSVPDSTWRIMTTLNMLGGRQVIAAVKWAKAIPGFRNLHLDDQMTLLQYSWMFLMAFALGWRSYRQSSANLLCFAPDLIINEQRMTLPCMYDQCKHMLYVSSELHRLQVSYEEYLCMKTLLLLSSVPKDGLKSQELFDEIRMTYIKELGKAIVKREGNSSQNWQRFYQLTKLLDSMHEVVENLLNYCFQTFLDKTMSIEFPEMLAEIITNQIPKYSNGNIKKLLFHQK
# [6] = biological target: Glucocorticoid receptor (Homo sapiens) (UniProt P04150); assay: GR-EFC Redistribution (AID 451; calls by dose curve; further: potency means the concentration at half of the fitted maximal effect); conditions: CHO-K1 GR-EFC translocation, beta-gal luminescence, 2 h
# How it was run: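 CHO-K1 cells expressing nuclear EA and GR-ED fragments of b-gal; compounds titrated up to 46 uM final, 2 h at 37 C. GR nuclear translocation read as complemented b-gal luminescence after 1 h RT detection.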
# [7] = biological target: Mitogen-activated protein kinase 10 (Mus musculus) (UniProt Q61831); assay: JNK3 AlphaScreen Assay (AID 530; active means well fitted curve in either direction with a large enough effect, not every such curve was filed as active;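 further: kinase came from lysate of stimulated human HepG2 cells; signal reports phosphorylation of biotinylated GST-cJun 1-79 at Ser73 with 10 µM ATP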)
# How it was run: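 HepG2 lysate (IL-1b/TNFa pre-activated) + biotin-GST-cJun 1-79 + anti-pSer73 cJun; cpd titration, 15 min RT; ATP 10 uM start; Tris pH 7.6, MgCl2, DTT, vanadate; beads in EDTA buffer; AlphaScreen.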
# [8] = biological target: 3',5'-cyclic-AMP phosphodiesterase 4B (Homo sapiens) (UniProt Q07343); assay: qHTS Assay for Inhibitors of PDE-IV (AID 607; active means well fitted activation curve with a large enough effect in the main read-out, with a control signal flat, not every such curve was filed as active)
# 3',5'-cyclic-AMP phosphodiesterase 4B (Homo sapiens), sequence (Q07343 whole entry, looked up): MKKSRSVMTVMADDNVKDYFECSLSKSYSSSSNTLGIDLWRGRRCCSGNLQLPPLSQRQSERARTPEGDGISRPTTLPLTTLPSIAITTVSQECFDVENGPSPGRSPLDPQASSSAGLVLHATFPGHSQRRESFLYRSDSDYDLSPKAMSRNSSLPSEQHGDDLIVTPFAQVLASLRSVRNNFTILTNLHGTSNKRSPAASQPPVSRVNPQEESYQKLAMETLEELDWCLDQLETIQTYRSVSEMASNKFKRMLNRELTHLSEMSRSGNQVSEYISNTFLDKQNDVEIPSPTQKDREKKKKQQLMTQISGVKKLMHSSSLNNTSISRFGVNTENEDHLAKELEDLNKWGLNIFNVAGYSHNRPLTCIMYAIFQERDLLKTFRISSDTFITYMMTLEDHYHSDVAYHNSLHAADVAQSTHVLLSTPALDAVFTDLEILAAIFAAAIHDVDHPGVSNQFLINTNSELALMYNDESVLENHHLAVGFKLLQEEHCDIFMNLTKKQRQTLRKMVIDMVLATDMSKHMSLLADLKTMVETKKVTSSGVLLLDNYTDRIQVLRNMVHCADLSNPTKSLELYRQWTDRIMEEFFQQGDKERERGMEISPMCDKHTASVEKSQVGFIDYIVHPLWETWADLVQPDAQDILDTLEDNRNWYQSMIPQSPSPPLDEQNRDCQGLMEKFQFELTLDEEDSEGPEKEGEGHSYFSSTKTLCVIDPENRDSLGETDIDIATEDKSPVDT
# How it was run: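 ACTOne HEK293 cells carry a modified cAMP-gated CNG channel and express endogenous PDE4; plated 1000 cells/well, compounds up to 22.9 uM final. Membrane-potential dye fluorescence (ex 535/em 590) was read; parental cells received 10 uM forskolin + 100 uM RO 20-1724.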
# [9] = biological target: Guanine nucleotide-binding protein G(i) subunit alpha-1 (Homo sapiens) (UniProt P63096); assay: qHTS Assay for Inhibitors of RGS12 GoLoco Motif Activity (Green Fluorophore) (AID 879);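 further: negative values mean loss of peptide binding seen as reduced polarization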
# Guanine nucleotide-binding protein G(i) subunit alpha-1 (Homo sapiens), sequence (P63096 whole entry, looked up): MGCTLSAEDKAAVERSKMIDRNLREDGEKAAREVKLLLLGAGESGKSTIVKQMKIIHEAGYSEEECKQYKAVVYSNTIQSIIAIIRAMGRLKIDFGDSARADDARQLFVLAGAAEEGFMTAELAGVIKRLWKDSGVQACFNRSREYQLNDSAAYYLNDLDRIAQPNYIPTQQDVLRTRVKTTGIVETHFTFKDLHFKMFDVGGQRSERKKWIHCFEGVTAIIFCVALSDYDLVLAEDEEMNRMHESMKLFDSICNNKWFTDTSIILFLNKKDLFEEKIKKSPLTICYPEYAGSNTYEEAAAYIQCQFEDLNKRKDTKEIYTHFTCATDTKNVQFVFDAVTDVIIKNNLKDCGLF
# How it was run: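 A drop in FITC polarization marked displacement of the FITC-tagged RGS12 GoLoco peptide (10 nM) from Gαi1 (50 nM). Compounds were incubated 10 min at room temperature in Tris pH 7.5 buffer containing 150 mM NaCl, 0.1 mM GDP and 0.05% NP40; unlabeled peptide titration served as control.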
# [10] = biological target: Cytochrome P450 2C19 (Homo sapiens) (UniProt P33261); assay: qHTS Assay for Inhibitors and Substrates of Cytochrome P450 2C19 (AID 899); further: nearly all actives have a fitted effect of over 60% in size
# Cytochrome P450 2C19 (Homo sapiens), sequence (P33261 whole entry, looked up): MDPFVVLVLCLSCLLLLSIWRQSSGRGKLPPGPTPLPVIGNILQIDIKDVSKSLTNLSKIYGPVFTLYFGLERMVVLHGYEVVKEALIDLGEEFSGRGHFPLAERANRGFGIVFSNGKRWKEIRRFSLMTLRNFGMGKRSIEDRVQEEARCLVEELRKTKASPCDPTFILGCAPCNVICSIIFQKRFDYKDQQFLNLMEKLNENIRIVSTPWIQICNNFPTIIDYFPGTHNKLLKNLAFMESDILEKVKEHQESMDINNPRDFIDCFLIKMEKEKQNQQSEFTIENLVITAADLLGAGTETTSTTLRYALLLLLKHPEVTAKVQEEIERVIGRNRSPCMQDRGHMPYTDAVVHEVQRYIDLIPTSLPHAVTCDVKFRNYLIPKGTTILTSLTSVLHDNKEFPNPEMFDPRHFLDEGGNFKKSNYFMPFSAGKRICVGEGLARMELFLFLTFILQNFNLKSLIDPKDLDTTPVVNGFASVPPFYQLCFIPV
# How it was run: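 5 nM human CYP2C19 with 10uM Luciferin-H EGE (at KM) in 50mM KPO4, compound preincubated 10 min at 37C, then NADPH regeneration for 60 min at 37C. Luciferin read by luminescence after detection reagent; normalized to 57uM ketoconazole as full inhibition.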
# [11] = qHTS Assay for Identification of Small Molecule Agonists for Thrombopoietin (TPO) Signaling Pathway (AID 917)
# How it was run: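 Ba/F3 (mouse) + hTPO receptor + GpIIb-promoter luciferase; IL-3 withdrawn overnight; compound + 26 pM TPO (EC50), 24 hrs, 37 C, 5% CO2; Steadylite luminescence, 10 min RT.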
# [12] = biological target: Muscarinic acetylcholine receptor M1 (Rattus norvegicus) (UniProt P08482); assay: qHTS Assay for Antagonists of Acetylcholine Muscarinic M1 Receptor: Measurement of IP-One Response (AID 944); further: nearly all actives have a fitted effect of over 75% in size
# How it was run: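 Read-out: HTRF competition between d2-IP1 and Eu-cryptate anti-IP1 antibody, emission 620 and 665 nm. Stimulus was carbachol, EC80 (200 nM), for 30 min in M1-CHO cells (rat receptor), after 10 min compound pre-treatment.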
# [13] = biological target: Pyruvate kinase (Leishmania mexicana) (UniProt Q27686); assay: qHTS Validation Assay for Inhibitors of Leishmania Mexicana Pyruvate Kinase (AID 945)
# How it was run: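 Pyruvate kinase activity of E451W LmPYK (0.2 nM) was followed as ATP output after 1 h at room temperature with 0.5 mM PEP and 0.1 mM ADP, detected by PKLight luminescence.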
# [14] = biological target: Pyruvate kinase PKM (Homo sapiens) (UniProt P14618); assay: qHTS Assay for Activators of Human Muscle Pyruvate Kinase (AID 954; active means well fitted curve in the direction sought with a large enough effect, not every such curve was filed as active)
# Pyruvate kinase PKM (Homo sapiens), sequence (P14618 whole entry, looked up): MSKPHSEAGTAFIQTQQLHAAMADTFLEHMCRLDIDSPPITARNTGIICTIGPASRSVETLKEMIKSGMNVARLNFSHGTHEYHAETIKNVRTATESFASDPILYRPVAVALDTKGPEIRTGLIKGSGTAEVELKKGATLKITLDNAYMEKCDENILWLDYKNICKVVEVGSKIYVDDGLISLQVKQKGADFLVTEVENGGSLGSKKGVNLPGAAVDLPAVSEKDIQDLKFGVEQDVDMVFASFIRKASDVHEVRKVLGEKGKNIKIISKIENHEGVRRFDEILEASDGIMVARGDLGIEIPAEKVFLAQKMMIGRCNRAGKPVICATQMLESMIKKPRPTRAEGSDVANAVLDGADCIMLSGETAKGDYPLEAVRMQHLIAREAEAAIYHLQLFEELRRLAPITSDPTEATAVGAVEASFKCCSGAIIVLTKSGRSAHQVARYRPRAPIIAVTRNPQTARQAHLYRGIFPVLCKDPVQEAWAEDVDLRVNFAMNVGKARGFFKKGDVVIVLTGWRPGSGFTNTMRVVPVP
# How it was run: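 A coupled luminescent readout tracked ATP made from ADP by purified PKM2. Final conditions included 0.1 nM enzyme, PEP and ADP at 0.5 and 0.1 mM, pH 7.2 imidazole buffer with BSA, and a one-hour room-temperature reaction.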
# [15] = biological target: Alpha-galactosidase A (Homo sapiens) (UniProt P06280); assay: Counterscreen for Glucocerebrosidase Inhibitors: qHTS Assay for Human alpha-Galactosidase at pH 4.5 (AID 992)
# Alpha-galactosidase A (Homo sapiens), sequence (P06280 whole entry, looked up): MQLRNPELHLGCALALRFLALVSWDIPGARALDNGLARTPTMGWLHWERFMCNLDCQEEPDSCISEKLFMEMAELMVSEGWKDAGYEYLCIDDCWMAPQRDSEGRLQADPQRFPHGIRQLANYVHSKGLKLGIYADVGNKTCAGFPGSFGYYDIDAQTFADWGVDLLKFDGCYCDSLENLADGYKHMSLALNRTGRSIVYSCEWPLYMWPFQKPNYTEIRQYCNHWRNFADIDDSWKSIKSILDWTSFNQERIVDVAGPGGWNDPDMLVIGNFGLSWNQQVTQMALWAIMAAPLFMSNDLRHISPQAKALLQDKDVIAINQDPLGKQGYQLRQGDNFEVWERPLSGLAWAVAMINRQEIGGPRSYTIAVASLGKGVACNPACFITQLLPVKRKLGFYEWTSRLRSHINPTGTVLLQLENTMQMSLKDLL
# How it was run: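 Citrate buffer pH 4.5, Tween-20 0.005%. Enzyme 2 nM, substrate 80 uM, 20 min RT. Stop pH 10. Fluorescence Ex 365/Em 440. AC50 by Hill fit.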
# [16] = biological target: alpha-glucosidase (Oryza sativa, rice) (UniProt Q653V4); assay: Counterscreen for Glucocerebrosidase Inhibitors: qHTS Assay for Rice alpha-Glucosidase at pH 5.0 (AID 997)
# How it was run: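 Endpoint fluorogenic assay at pH 5.0: compounds (0.7 nM to 77 uM) titrated against 4 nM rice enzyme and 400 uM 4-MU-alpha-glucoside for 20 min at room temperature; NaOH/glycine stop, read ex 365/em 440 nm, Hill-fitted AC50.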
# [17] = biological target: Cytochrome P450 2C9 (Homo sapiens) (UniProt P11712); assay: qHTS Assay for Inhibitors and Substrates of Cytochrome P450 2C9 (AID 883); further: nearly all actives have a fitted effect of over 60% in size
# Cytochrome P450 2C9 (Homo sapiens), sequence (P11712 whole entry, looked up): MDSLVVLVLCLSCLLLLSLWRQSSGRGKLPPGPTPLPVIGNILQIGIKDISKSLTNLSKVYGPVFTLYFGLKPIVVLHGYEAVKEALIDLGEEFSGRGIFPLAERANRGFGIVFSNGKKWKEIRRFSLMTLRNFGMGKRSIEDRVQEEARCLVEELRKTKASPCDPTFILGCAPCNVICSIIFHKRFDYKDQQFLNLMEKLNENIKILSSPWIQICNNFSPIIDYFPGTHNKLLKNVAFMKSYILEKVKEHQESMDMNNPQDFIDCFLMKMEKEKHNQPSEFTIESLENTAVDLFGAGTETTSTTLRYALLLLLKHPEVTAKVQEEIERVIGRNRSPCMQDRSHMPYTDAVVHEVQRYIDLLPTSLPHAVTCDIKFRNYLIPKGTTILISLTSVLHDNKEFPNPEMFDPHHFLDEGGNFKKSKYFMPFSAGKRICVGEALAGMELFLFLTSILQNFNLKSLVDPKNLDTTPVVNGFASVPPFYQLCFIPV
# How it was run: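 Human CYP2C9 (10nM) with Luciferin-H at 100uM (its KM) in 25mM KPO4; compound preincubated 10 min at 37C, then NADPH regeneration for 60 min at 37C. Luciferin read by luminescence after detection reagent; normalized to 57uM sulphaphenazole as full inhibition.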
# [18] = biological target: Cytochrome P450 2D6 (Homo sapiens) (UniProt P10635); assay: qHTS Assay for Inhibitors and Substrates of Cytochrome P450 2D6 (AID 891);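 further: luciferin methyl ether substrate demethylated by CYP2D6 with NADPH regeneration; nearly all actives have a fitted effect of over 60% in size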
# How it was run: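 Luminescent read-out of luciferin formed by 5 nM human CYP2D6 demethylating 30 uM Luciferin-ME EGE (Km level) over 60 min at room temperature after NADPH regeneration addition. Data normalized to full inhibition by 1.43 uM quinidine.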
# [19] = biological target: Cytochrome P450 3A4 (Homo sapiens) (UniProt P08684); assay: qHTS Assay for Activators of Cytochrome P450 3A4 (AID 885); further: nearly all actives have a fitted effect of over 65% in size
# Cytochrome P450 3A4 (Homo sapiens), sequence (P08684 whole entry, looked up): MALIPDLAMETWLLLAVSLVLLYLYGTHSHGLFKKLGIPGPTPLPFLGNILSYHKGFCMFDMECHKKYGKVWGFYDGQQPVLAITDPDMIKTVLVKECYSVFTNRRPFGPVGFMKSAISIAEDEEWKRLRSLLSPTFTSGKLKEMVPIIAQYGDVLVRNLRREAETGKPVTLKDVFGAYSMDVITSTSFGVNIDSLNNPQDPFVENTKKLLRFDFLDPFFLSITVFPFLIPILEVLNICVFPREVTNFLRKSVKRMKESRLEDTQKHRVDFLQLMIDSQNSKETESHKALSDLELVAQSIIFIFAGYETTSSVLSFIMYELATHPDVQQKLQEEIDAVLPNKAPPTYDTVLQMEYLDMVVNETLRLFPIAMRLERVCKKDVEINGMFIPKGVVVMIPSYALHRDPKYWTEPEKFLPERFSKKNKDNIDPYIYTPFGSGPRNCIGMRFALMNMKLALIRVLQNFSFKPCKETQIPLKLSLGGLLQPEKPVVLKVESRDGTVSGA
# How it was run: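 CYP3A4 activity: Luciferin-PPXE O-dealkylation, 25uM substrate, 200mM KPO4, RT throughout. Read-out is luciferase luminescence; higher values reflect activation.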
# [20] = qHTS Assay for Identification of Small Molecule Antagonists for NFkB Signaling Pathway (AID 895; active means well fitted inhibition curve with a large enough effect in the signal ratio, with a control signal flat, not every such curve was filed as active; the % refers to the signal ratio)
# How it was run: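 ME-180 NFkB-bla cells (beta-lactamase under NFkB response element), plated overnight, treated with compound then 10 pM TNF alpha (about EC50) for 5 hrs at 37 C. LiveBLAzer FRET read at 460/530 nm emission, 405 nm excitation.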
SMILES,"activity change, negative = inhibition [1]",Potency [2],"activity change, negative = inhibition [3]","activity, negative = inhibition [4]",Potency [5],Potency [6],Potency [7],Potency [8],outcome [9],Potency [10],outcome [11],Potency [12],outcome [13],outcome [14],outcome [15],Potency [16],Potency [17],Potency [18],Potency [19],Potency [20]
N[C@H](CCCC(=O)O)C(=O)O,3.41% [at 38 µM],inactive,7.48% [at 38 µM],-3.61% [at 38 µM],> 46 µM,> 46 µM,inactive,inactive,inactive,inactive,inactive,inactive,inactive,inactive,inactive,inactive,–,–,–,–
N[C@@H](C(=O)O)[C@@H]1C[C@H]1C(=O)O,-6.47% [at 38 µM],inactive,4.34% [at 38 µM],16.9% [at 38 µM],> 46 µM,> 46 µM,inactive,inactive,–,inactive,–,–,–,–,–,–,inactive,–,–,–
CC[C@@H]1CN2CCc3cc(OC)c(OC)cc3[C@H]2C[C@@H]1C[C@H]1NCCc2cc(OC)c(OC)cc21,-115% [at 17.2 µM] (active),inactive,-120% [at 17.2 µM] (active),-94.8% [at 17.2 µM] (active),> 20.6 µM and > 46 µM,> 20.6 µM and > 46 µM,–,–,–,–,–,–,–,–,–,–,inactive,inactive,–,–
CCCCC[C@H](CC(=O)NO)C(=O)N[C@@H](C(=O)N1CCC[C@H]1CO)C(C)C,26.8% [at 38 µM],inactive,6.72% [at 38 µM],7.77% [at 38 µM],> 46 µM,> 46 µM,–,inactive,inactive,inactive,–,inactive,–,inactive,inactive,inactive,–,–,inactive,–
Nc1nc(SCc2ccc([N+](=O)[O-])cc2)c2ncn([C@@H]3O[C@@H](CO)[C@@H](O)[C@H]3O)c2n1,-11.9% [at 38 µM],inactive,0.367% [at 38 µM],-17% [at 38 µM],> 46 µM,> 46 µM,–,inactive,inactive,–,inactive,–,–,inactive,inactive,inactive,–,–,inactive,inactive
